# Rows were chosen to be rich in hits. Some 7.5% of all compounds tested hit in one or more screens of this group.
# B2AR arrestin = qHTS assay of beta-arrestin-biased ligands of beta2-adrenergic receptor | Beta-2 adrenergic receptor (Homo sapiens), P07550 | beta-arrestin recruitment to beta2AR, cell-based reporter | Potency, µM (highest dose often 46.1 µM), most hits filed as activators | 330,000 compounds, 0.02% hits; further: nearly all actives have a fitted effect of over 65% in size
# Gal4-VP16 FLuc = VP16 counterscreen qHTS for inhibitors of ROR gamma transcriptional activity; Potency, µM (top dose mostly 53.6 µM), usual class: inhibitors; Drosophila S2 Gal4-VP16 UAS-luciferase, luminescence, 20 h; 310,000 compounds, 3.5% hits;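 further: Gal4-VP16 expression switched on by copper sulfate through the metallothionein promoter; nearly all actives have a fitted effect of over 50% in size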
# TSHR antag = Antagonists of the Thyroid Stimulating Hormone Receptor: HTS campaign; TSHR-expressing cells, TSH-stimulated cAMP HTRF, 2 h; active compounds read low; activity change, negative = inhibition, % at 11.5 µM; 330,000 compounds, 0.2% hits; AID 504810, 2011;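 active means activity change below a set negative limit, meaning inhibition stronger than a set level, cut at about -70% in these data; inconclusive means activity change between two set negative limits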
#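 Competitive HTRF cAMP read-out (cryptate anti-cAMP antibody, cAMP-d2; 30 min, room temperature) in freshly harvested TSHR cells. Compounds added before TSH at EC80 (4nM final), followed by 2 hours' incubation at 37 deg C.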
# ELG1 DNA repair = qHTS screen for small molecules that inhibit ELG1-dependent DNA repair in human embryonic kidney (HEK293T) cells expressing luciferase-tagged ELG1; HEK293T ELG1-luciferase reporter, luminescence, 16 h; DNA damage induced by 5-fluorouridine; AID 504467, 2011; Potency, µM (titrated, usually from 46.1 µM), most hits filed as inhibitors; 330,000 compounds, 2.3% hits; further: nearly all actives have a fitted effect of over 55% in size
#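 Step one: seed 2,000 cells per well. Step two: pin-transfer compound or DMSO alongside 5-fluorouridine. Step three: incubate 16 hr, 37 °C, 5% CO2. Step four: add ONE-Glo, wait 30 min, read luminescence.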
# RORg inh = qHTS for inhibitors of ROR gamma transcriptional activity; Nuclear receptor ROR-gamma (Mus musculus), P51450; Drosophila S2 Gal4-RORgamma UAS-luciferase reporter, 20 h; Potency, µM (series often up to 53.6 µM), usual class: inhibitors; 310,000 compounds, 5.4% hits; further: nearly all actives have a fitted effect of over 60% in size
# Target sequence (P51450 whole entry, looked up, the tested form may be a part): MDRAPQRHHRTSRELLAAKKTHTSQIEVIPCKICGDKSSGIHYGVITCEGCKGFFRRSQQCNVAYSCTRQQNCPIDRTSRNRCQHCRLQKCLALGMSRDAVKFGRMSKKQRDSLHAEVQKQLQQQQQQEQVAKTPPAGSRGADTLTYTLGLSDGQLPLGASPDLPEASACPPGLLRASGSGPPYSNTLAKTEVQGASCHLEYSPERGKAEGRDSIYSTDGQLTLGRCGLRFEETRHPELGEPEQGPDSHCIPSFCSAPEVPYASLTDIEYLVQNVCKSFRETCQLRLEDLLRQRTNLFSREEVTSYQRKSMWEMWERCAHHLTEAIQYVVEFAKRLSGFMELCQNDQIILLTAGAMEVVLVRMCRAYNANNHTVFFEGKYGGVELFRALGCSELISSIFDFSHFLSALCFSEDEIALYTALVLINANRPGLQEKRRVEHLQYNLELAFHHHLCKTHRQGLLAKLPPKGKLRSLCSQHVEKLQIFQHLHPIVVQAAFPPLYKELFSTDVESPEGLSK
#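 ROR gamma transcriptional activity was tracked as Gal4-UAS luciferase output in stably transfected Drosophila Schneider cells, with compound added 1 hr before 700 uM copper sulfate induction and a 20 hr ambient-temperature incubation.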
# Hits are given with their value; i = inactive; ? = inconclusive; nt = no result given; [ ] = remark or other dose. Unless noted, the call rests on the fitted dose curve; in most records, active means well fitted curve in the direction sought with a large enough effect; inconclusive means small, poorly fitted or top-dose-only effect, or another doubt; inactive means no such curve, though single readings can be large; an effect the other way counts as inactive or inconclusive.
SMILES,B2AR arrestin,Gal4-VP16 FLuc,TSHR antag,ELG1 DNA repair,RORg inh
COc1ccc(C2=C(C=Nc3c(C)n(C)n(-c4ccccc4)c3=O)C(c3ccccc3C)c3ccccc3O2)cc1OC (centres undefined),i,i,i,2.9µM,i
COc1cccc(C(=O)O/N=C(\N)Cc2ccc(Cl)cc2)c1,i,12.6µM,i,i,i
O=C(N/N=C1/C[C@@H](O)[C@@H](O)[C@@H]2[C@@H]3C(=O)N(C4CCCCC4)C(=O)[C@H]3CC[C@H]12)OCc1ccccc1,nt,i[10 µM],nt,nt,i[10 µM]
COC(=O)N1CCC2(CC1)CN(C(=O)Nc1cccc(C#N)c1)C2,nt,i,nt,nt,i
C[C@@H]1CC[C@H](O)/C=C/C(=O)O[C@H](C)CC[C@H](O)/C=C/C(=O)O1,i,6.3µM,i,i,?
Cn1c(Cc2cccs2)nnc1SCC(=O)N1CCCc2ccccc21,i,i,i,?,i
COc1cc(C(=O)Nc2nc3ccccc3[nH]2)cc(OC)c1OC,i,10µM,i,?,10µM
Cc1cccc(NC(=S)NCc2ccccc2)c1C,i,5.62µM,i,i,3.98µM
COc1ccccc1-c1nc(-c2cccc(C)c2)no1,i,22µM,i,?,?
O=C(N/N=C/C=C/c1ccco1)/C(=C/c1ccccc1)NC(=O)c1ccccc1,i,?,i,i,13µM
Cc1cccc(OCc2nnc(SCC(=O)N3c4ccccc4CC3C)n2C)c1C (centres undefined),i,14.1µM,i,?,?
Cc1ccc(N(CC(=O)N2CCN(c3ccc(F)cc3)CC2)S(=O)(=O)c2c(C)noc2C)cc1,i,i,i,i,i
COC(=O)Cn1c(C(=O)N2CCCC2)cc2c1C[C@H]1CN(C(=O)c3ccccc3)[C@@](Cc3ccccc3)(C(=O)OC)[C@@H]21,nt,i,nt,nt,i
COC(=O)C(COC(=O)c1c(F)cccc1F)NC(=O)c1c(F)cccc1F (centres undefined),i,i,i,i,i
O=C1C=C(NCCN2CCOCC2)C(=O)c2cnccc21,i,?,i,4.11µM,10µM
Cc1ccc(C(=O)OCC(=O)NC(C)c2ccccc2)s1 (centres undefined),i,nt,i,i,nt
COc1ccc(-c2noc(N3CCC(C(=O)Nc4ccccc4OC)CC3)n2)cc1,i,i,i,23µM,i
CC(C)Cn1c(CN(C)Cc2ccccc2)nc2c1c(=O)n(C)c(=O)n2C,i,i,i,?,i
CSc1cccc(NC(=S)NN(C)C)c1,i,10µM,i,i,3.16µM
Cc1cccc(N2CCN(C(=O)Cc3ccc(-n4c(=O)[nH]c5ccsc5c4=O)cc3)CC2)c1C,i,i,i,18µM,i
CN(C)C(=O)CCCCCCCCC(=O)N(C)C,i,i,i,i,i
CC1CCC(C(C)C)C(OC(=O)C[n+]2cc(-c3ccc(Cl)cc3)n3c2CCCCC3)C1 (centres undefined),i,10µM,i,?,i
O=C(Nc1c(O)c2ccccc2[nH]c1=O)c1ccco1,i,i,i,i,i
FC(F)(F)c1cccc(Sc2nc(-c3ccccc3)nnc2C(F)(F)F)c1,i,?,i,i,3.55µM
N#C/C(=C\C=C\c1ccccc1)C(=O)Nc1ccccc1,i,i,i,i,i
SMILES,B2AR arrestin,Gal4-VP16 FLuc,TSHR antag,ELG1 DNA repair,RORg inh
CC1CCN(C(=S)NC(=O)c2ccco2)CC1,i,6.31µM,i,?,3.98µM
Cc1ccc(-n2[nH]c(C)c(/C=N/n3c(C)nc4ccccc4c3=O)c2=O)cc1,i,?,i,i,18µM
Cc1cccc(-c2noc(CN(C(=O)c3c(-c4ccccc4Cl)noc3C)C(C)C)n2)c1,i,i,i,20.6µM,i
CC1(CCc2ccccc2)NC(=S)N(c2ccc(Cl)cc2)N1 (centres undefined),i,?,i,i,10µM
Nc1nonc1C(=O)N/N=C/c1cc(Br)ccc1O,i,i,i,i,i
S=c1[nH]nc(-c2ccc3ccccc3n2)n1-c1ccccc1,i,2µM,i,?,1.41µM
Cc1ccc(-n2ncc(-c3nnc(SCC(=O)NC4CCCC4)o3)c2N)cc1C,i,i,i,12µM,?
COC(=O)[C@H](COC(C)(C)C)NC(=O)O[C@@H]1Cc2cc(OC)ccc2O[C@H]1c1cccc(OC)c1,nt,i,nt,nt,i
O=C(NCCCN1CCOCC1)c1cccc(S(=O)(=O)Nc2cc(Cl)ccc2Cl)c1,i,i,i,i,i
CC(=O)c1ccccc1NC(=O)c1ccc(OCc2c(C)noc2C)cc1,i,nt,i,?,nt
O=C1c2ccccc2-c2n[nH]c3cccc1c23,nt,i,i,nt,i
CC(=O)c1c(C)[nH]c(C(=O)Nc2ccc(Cl)c(S(=O)(=O)N(C)C)c2)c1C,i,i,i,?,i
Cc1ccc(S(=O)(=O)c2nc(S(C)(=O)=O)sc2N2CCC3(CC2)OCCO3)cc1,i,i,i,i,i
Cc1ccc(NC(=O)C2CCCN(c3ncnc4c3nc3n4CCCCC3)C2)nc1 (centres undefined),i,i,i,3.3µM,i
COc1ccc(/C(N)=N/OC(=O)c2cccc([N+](=O)[O-])c2C)cc1,i,i[10 µM],i,?,i
CC(=O)OC[C@H]1O[C@@H](O/N=C\[C@@H](C)[C@H](OCc2ccccc2)C(C)C)[C@H](OC(C)=O)[C@@H](OC(C)=O)[C@H]1OC(C)=O,nt,i[10 µM],nt,nt,i[10 µM]
Cc1cc(S(=O)(=O)N2CCOCC2)ccc1OCC(=O)Nc1ccc(F)cc1F,i,i,i,?,i
CC(C)(C)c1cc2cccnc2n1Cc1cccc(Cl)c1,i,i[0.365 µM],i,i,2.2µM
COc1ccc2c(c1)CCCC21SC(NC(C)=O)=NN1C(C)=O (centres undefined),i,i,i,i,i
CN(N=O)C(=O)N[C@H]1C(O)C(O)C(CO)O[C@@H]1O (some centres undefined),nt,i,nt,nt,i
